MCF10A rerep: DNA re-replication induction in MCF 10a cells; MCF 10A DNA re-replication, Hoechst nuclear intensity, 48 h; Potency, µM (doses to about 46.1 µM), actives largely listed as activators; 350,000 tested, 2.9% active; note: nearly all actives have a fitted effect of over 50% in size
IL1B secr inh: inhibitors of inflammasome signaling (IL-1 beta secretion); THP-1 LPS/ATP IL-1B secretion, AlphaLISA, 16 h; active compounds read low; activity change, % at 57.5 µM; 360,000 tested, 4.7% active; in the data active = activity change below about -50%; inconclusive = mostly about -30% to -49%
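THP-1 cells pretreated 1 hr with compounds (up to 57.5 uM final), then stimulated with LPS (250 ng/mL final) plus ATP (1.25 mM final); secreted IL-1B measured by AlphaLISA after 16 hr, decreased signal indicating inhibition.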
SW480 rerep: DNA re-replication induction in SW480 cells. Potency, µM (doses to about 46.1 µM), actives largely listed as activators. 340,000 tested, 1.8% active. SW480 DNA re-replication, Hoechst DNA content imaging, 48 h; note: nearly all actives have a fitted effect of over 55% in size
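SW480 cells exposed to compounds for 48 hr at 37 C, 5% CO2, then Hoechst-stained 40 min. Nuclear DNA content imaged by fluorescence scanning (405 nm excitation, 500-530 nm emission); re-replication scored as increased high-intensity nuclei.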
KB-V1 MDR tox: KB-V1 MDR subline cytotoxicity. 400,000 tested, 3.4% active. Potency, µM (titrated, usually from 46.1 µM), usual class: cytotoxic. KB-V1 MDR cells viability, CellTiter-Glo, 72 h; note: nearly all actives have a fitted effect of over 60% in size
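Cytotoxicity toward P-gp-expressing KB-V1 cells was determined as loss of CellTiter-Glo luminescence after 72 h at 37 degrees C. Compounds were tested in quantitative HTS format across a concentration range, with curves fitted to normalized data.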
KB-3-1 tox: KB-3-1 parental cell cytotoxicity | KB-3-1 viability, CellTiter-Glo ATP luminescence, 72 h | AID 1347075 | 400,000 tested, 1.4% active | Potency, µM (series often up to 46.1 µM), hits mostly cytotoxic; note: nearly all actives have a fitted effect of over 60% in size
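Using CellTiter-Glo luminescence, growth of non-resistant KB-3-1 adenocarcinoma cells is assessed 72 h after pin-tool compound addition at 37 °C. Normalized responses across the concentration series yield fitted curves.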
Numbers stand for hits; i = inactive; ? = inconclusive; nt = no result shown. Shown are actives, neighbours in structure and some others; about 9.9% of the full set was active somewhere. Unless noted, calls come from the whole dose curve; as a rule, active = well fitted curve in the direction sought with a large enough effect; inconclusive = small, poorly fitted or top-dose-only effect, or another doubt; inactive = no such curve, though single readings can be large; an effect the other way counts as inactive or inconclusive.

SMILES	MCF10A rerep	IL1B secr inh	SW480 rerep	KB-V1 MDR tox	KB-3-1 tox
CCn1cc(CN2CCC(n3nccc3NC(=O)Cc3ccccc3)CC2)c(C)n1	i	i	i	nt	nt
Cc1noc(C)c1NC(=O)Nc1cccc2c1O[C@H](CN(C)C(=O)Nc1ccc3c(c1)OCO3)[C@@H](C)CN([C@H](C)CO)C2=O	?	i	i	i	i
O=C(NCCCN1CCOCC1)c1cc2c(=O)[nH]c3ccccc3c2s1	i	-50	i	i	i
CC(C)c1ccc(C(=O)N2CCCCC2c2cc(C(=O)NCc3cccnc3)no2)cc1 (stereo not given)	nt	i	nt	i	i
Cc1ccc(C=NNc2nc3c([nH]2)c(=O)n(C)c(=O)n3C)cc1	i	i	?	i	i
CCOC(=O)C1=C(CSc2nc3c(cc2C#N)CN(C)CC3)OC(N)=C(C#N)C1c1ccncc1 (stereo not given)	?	i	?	i	i
CCOc1ccc(S(=O)(=O)N(CC(=O)N/N=C/c2cccs2)c2ccc(C)cc2)cc1	i	i	i	23µM	i
C/C(=N\NC(=O)c1nnn(-c2nonc2N)c1CN(C)c1ccccc1)c1cccnc1	i	i	i	i	i
CC(=O)C1(O)C(C)CC2C3CC=C4CC(O)CCC4(C)C3CCC21C (stereo not given)	i	i	i	i	i
Cc1nc2c(sc3nc4c(cc32)COC(C)(C)C4)c(=O)n1Cc1ccccc1	i	i	i	5.2µM	i
O=C(OCc1cc(=O)n2c(n1)sc1ccccc12)c1ccc(O)cc1	i	i	i	i	i
COc1ccccc1NC(=O)C(C)OC(=O)CCCOc1ccccc1 (stereo not given)	i	i	i	i	i
COc1cccc(C(=O)Nn2cnnc2)c1OC	i	i	i	i	i
CCN(CC)CCN(C)Cc1nc(C(c2ccccc2)c2ccccc2)no1	?	-64	?	i	i
COc1ccc(S(=O)(=O)NC(C)C(=O)Nc2ccccc2C(F)(F)F)cc1 (stereo not given)	i	i	i	16.4µM	i
Cc1ccc(N2CCN(CC(O)COc3ccccc3)CC2)cc1 (stereo not given)	i	i	i	?	i
O=C(OCC(=O)N1CCc2ccccc21)c1c2c(nc3ccccc13)CCCC2	?	i	i	9.2µM	?
O=c1c2cc(N3CCOCC3)ccc2[nH]c(=S)n1Cc1ccco1	?	i	?	13µM	i
CCCS(=O)(=O)NC(=O)C1(C)CCN(C(=O)c2cc(F)cc(F)c2)C1 (stereo not given)	nt	i	nt	i	i
COc1cc(C(=O)Nc2ccc3nc(N4CCN(C)CC4)cc(C)c3c2)cc(OC)c1OC	i	i	?	i	?
COc1ccc(N(C(=O)/C=C/c2ccccc2)C2=CC3CCC(C2)N3C)cc1 (stereo not given)	i	?	i	i	i
COc1ccc(OCCCC(=O)Nc2ccc3c(c2)OCCO3)cc1	21µM	i	i	?	i
CN(C)c1ccc(/C=C/C(=O)c2ccccc2O)cc1	i	i	i	i	i
O=C(c1ccc2ncsc2c1)N1CCN(c2nc3ccccc3s2)CC1	i	i	i	7.3µM	?
Cc1ccc(N(C(=O)c2cc3ccccc3oc2=O)C2C=CS(=O)(=O)C2)cc1 (stereo not given)	i	i	i	?	i
SMILES	MCF10A rerep	IL1B secr inh	SW480 rerep	KB-V1 MDR tox	KB-3-1 tox
CCCN(CCC)CCCNC(=O)c1ccc2c(Cl)c3c(nc2c1)CCC3	i	-67	i	i	i
O=C(COc1ccc(Cl)cc1Cl)Nc1ccc(CN2CCOCC2)cc1	i	?	?	i	i
CC(=O)c1cc2c(cc1NC(=O)Cn1nc(-c3ccc(C)cc3)ccc1=O)OCO2	?	i	i	9.2µM	23.1µM
CN1CC(c2ccccc2)C2(SC(=S)N(Cc3ccco3)C2=O)C12C(=O)Nc1ccccc12 (stereo not given)	6.5µM	-69	?	?	21µM
COc1cccc2c1OCC([C@@H]1C[C@H]3CN(Cc4cccc(Cl)c4)C(=O)[C@]34CCCN14)=C2	i	-61	i	i	i
O=C(N/N=C/c1ccc([N+](=O)[O-])s1)c1ccccc1	i	?	i	i	?
COc1cnc(-c2ccccc2)nc1OC	i	i	i	?	?
CCOC(=O)c1[nH]c(C)c(C(=O)Nc2ccc(C)c(F)c2)c1C	11.6µM	i	11.6µM	2.91µM	?
CC12CCC=CC1=C(C=O)C1C2CCC2(C)C(O)CCC12 (stereo not given)	?	-97	i	?	18µM
Cc1ccc(NC(=O)N(C2CCCCC2)C(C)c2cccnc2)cc1C (stereo not given)	i	i	i	i	i
